Source: PubChem BioAssay (NCI)
Compounds without any hit were thinned out: in the full panel of roughly 83,000, 20% have a hit.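 Compound tested at a single concentration for 48 hours in 96-well plates; a percent growth value below 10 was scored as active.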 Active and inactive are the calls of the source.

Test system: MDA-MB-468 breast
Experiment: NCI-60 one-dose screen, 48 h (100 = growth as untreated, 0 = no growth, -100 = all killed)
Conditions: 10 µM unless noted

SMILES | growth
COc1cc(Nc2nc3ccccc3cc2C(=O)Nc2ccc(F)c(F)c2)cc(OC)c1OC | 4.15% (active)
CNC(=O)c1cc(Oc2ccc(NC(=O)Nc3cc(C(C)(C)C)nn3-c3ccc4ncccc4c3)c(F)c2)ccn1 | -61.8% (active)
Cn1cc(-c2nonc2-c2c[nH]c3ccc(F)cc23)c2cccnc21 | -7.39% (active)
CC1CCCN(CCCCOc2ccc(-c3ccc(C#N)cc3)cc2)C1 (stereo not given) | 87.6% (inactive)
CCCn1cc(/C=N\N=C2\C(=O)Nc3ccc(C)cc32)c2ccccc21 | 25.2% (inactive)
COc1cccc2c1C(=O)c1c(O)c3c(c(O)c1C2=O)C[C@@](O)(C(=O)CO)C[C@@H]3OC1CC(OC(C)=O)C(OC(C)=O)C(C)O1 (stereo not given in full) | -25.8% (active)
Fc1ccc(-c2nnc(/C=C/c3cn(-c4ccccc4)nc3-c3ccccc3)o2)cc1 | 103% (inactive)
COc1cc(N=Nc2ccc(N)cc2)c(OC)cc1N=Nc1ccccc1.[Cl][Zn][Cl] | 118% (inactive)
CCN(CC)CCCCNc1c2ccccc2[n+](C)c2c1[nH]c1ccccc12 | -58.5% (active)
C#Cc1nc(Nc2cc(C)[nH]n2)c2ccccc2n1 | -23.2% (active)
COC(=O)[C@@]1(C)CC[C@]2(C)CC[C@]3(C)C4=CC=C5C(=CC(=O)C(O)=C5C)[C@]4(C)[C@@H](O)C[C@@]3(C)[C@@H]2C1 | 10.1% (inactive)
N#C/C(=C1C=C/C(=N\O)C(Cl)=C\1)c1ccccc1 | 41.2% (inactive)
COC(=O)c1ccc2[nH]c(O)c(C(=Nc3ccc(N(C)C(=O)CN4CCN(C)CC4)cc3)c3ccccc3)c2c1 | 52.3% (inactive)
Cn1ccnc1C(=O)/C=C/c1ccc(CC(=O)Nc2ccc(C(F)(F)F)cc2)cc1 | -6.59% (active)
O=c1[nH]c2ccccc2cc1CSc1ccccc1Nc1nccc(-c2ccc(C(F)(F)F)cc2)n1 | 47.6% (inactive)
COc1ccc(N(C)c2nc(Cl)nc3ccn(C)c23)cc1 | 49.9% (inactive)
COCc1nc(NS(=O)(=O)c2ccc(N)cc2)nc(C)c1Br | 99.1% (inactive)
COc1cc(-c2cc(/C=C/C(=O)c3ccc(F)c(F)c3)[nH]n2)cc(OC)c1OC | 33.8% (inactive)
Oc1cc(Nc2ccnc3cc(Cl)ccc23)c2ncccc2c1 | 47.4% (inactive)
Cc1cc(=O)[nH]c(N/N=C/c2cc(Br)ccc2O)n1 | 3.37% (active)

SMILES | growth
NC(N)=Nc1ccc(Oc2cccc(NC(N)=Nc3ccc(I)cc3F)c2)cc1 | 35.5% (inactive)
O=C1C=CC2=C3c4cc(O)c(O)cc4CC3(O)COC2=C1O (stereo not given) | 102% (inactive)
COc1cc(N)c2ncccc2c1Cl | 103% (inactive)
CC(=O)Nc1ccc(S(=O)(=O)Nc2cccc(-c3nc(-c4ccc(NC(=O)c5cccnc5)cc4Cl)no3)c2)cc1 | 18.4% (inactive)
CN(CSc1ccc(Cl)cc1)c1ccc(CSc2ccc(Cl)cc2)cc1 | 17.2% (inactive)
COc1cc(Cc2cc(-c3ccccc3)n[nH]c2=O)cc(OC)c1OC | 29% (inactive)
CC(C)NC1CCC(Nc2ccnc3cc(Cl)ccc23)CC1 (stereo not given) | 62.3% (inactive)
C=C1C(=O)O[C@H]2[C@H]1CC/C(COC(=O)NCc1ccc(Cn3c(=O)sn(CCCCC)c3=O)cc1)=C\CC[C@@]1(C)O[C@@H]21 | 3.66% (active)
N#Cc1c(NC(=O)c2cccc(Br)c2)sc2c1CCCC2 | 59.3% (inactive)
Oc1ccc2c(=S)cc(-c3ccc(Br)cc3)oc2c1O | -2.5% (active)
COc1ccc(-c2nn(-c3cccc(Cl)c3)cc2C2CC(c3ccccc3)=NN2C(C)=O)cc1 (stereo not given) | 80.9% (inactive)
COc1cnc2c(c1)C(=O)c1c-2n(CCCN2CCNCC2)c(=O)c2cc([N+](=O)[O-])ccc12 | -74.8% (active)
Cc1c(Cl)cccc1N=C=S | 97.8% (inactive)
O=c1c2cc(-c3ccc(F)cc3F)ccc2n(O)c(=O)n1-c1cccc(C(F)(F)F)c1 | -0.858% (active)
CNC(=O)c1cc(Oc2ccc3nc(NC(=O)Nc4ccc(Cl)cc4)sc3c2)ccn1 | 55.1% (inactive)
Cc1ccc(-c2csc(N(C(=O)N3CCN(c4cc5c(cc4F)c(=O)c(C(=O)O)cn5C4CC4)CC3)c3ccccc3)n2)cc1 | -6.73% (active)
COc1cc(-c2n/c(=C\c3c(O)[nH]c4ccccc34)cc3c2=Nc2ccccc2-3)cc(OC)c1OC | 5.24% (active)
C=C1CCC2(C#N)[C@H]3[C@H](CC[C@@H]2C)[C@@H](C)C[C@@H](CC(C)(C)NC(=O)CN2CCC2=O)[C@H]13 (stereo not given in full) | 58% (inactive)
CCOC(=O)C1C(=O)NC(C(=O)OCC)(C(=O)OCC)C1CC (stereo not given) | 108% (inactive)
Cc1ccc(S(=O)(=O)NCCNc2nccc(-c3c(-c4cccc(N)c4)nc4sccn34)n2)cc1 | 63.2% (inactive)
